This passage reports AC50 and outcome results from PubChem BioAssay (EPA / NIEHS).

Results filed as inconclusive are left out. Activity calls are given as the source filed them. Rule for the calls: active = hit-call score of the fitted dose curve at least 0.9, where 1 is the maximum; inconclusive = response in the unintended direction; inactive = score below 0.9.

The target of experiment [1] is AR (gene 367) (UniProt P10275). The experiment can be described thus: ACEA_AR_antagonist_80hr: ACEA Biosciences xCELLigence Real-Time Cell Analysis on Androgen Receptor Antagonism for Proliferation (AID 2283787).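 Note: 22Rv1 human prostate cancer cells with growth followed by electrical impedance; hits lower the impedance growth signal relative to DMSO.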 The method, boiled down:
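Growth-kinetic antagonist readout in 22Rv1 cells, taken 80 h after continuous compound exposure. Activity fitted as signal loss relative to DMSO negative control.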

Experiment [2] has as its target Estrogen receptor beta (Homo sapiens) (UniProt Q92731). The experiment can be described thus: ATG_hERb_XSP1: Attagene TRANS-FACTORIAL Multi-Species (XSP1) HepG2 Assay for human Estrogen Receptor (ESR2) (AID 2283788). The essentials: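 Measured endpoint is transcriptional gain of signal from a GAL4-UAS reporter controlled by chimeric ERβ in HepG2 liver cells. Exposure lasts 24 h alongside 3 nM 6-alpha-fluorotestosterone, with DMSO as negative control.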

The nature of experiment [3]: ATG_M_06_XSP1: Attagene TRANS-FACTORIAL Multi-Species (XSP1) HepG2 Assay for M06 Transcription Factor (Internal Marker) (AID 2283790). The essentials:
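Transfected HepG2 multi-reporter system treated 24 h in the presence of 3 nM 6-alpha-fluorotestosterone. The M06 internal marker transcript was quantified by RT-PCR with capillary electrophoresis as a background control, and gain of signal was scored versus DMSO.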

The target in experiment [4] is Peroxisome proliferator-activated receptor gamma (Homo sapiens) (UniProt P37231). The experiment can be described thus: ATG_hPPARg_XSP1: Attagene TRANS-FACTORIAL Multi-Species (XSP1) HepG2 Assay for human Peroxisome Proliferator-activated Receptor gamma (PPARg) (AID 2283800). The essentials: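 HepG2 cells transiently transfected with GAL4-UAS reporter units carrying chimeric NR-Gal4 proteins; 3 nM 6-alpha-fluorotestosterone present. After 24 h dosing, reporter mRNA quantified by RT-PCR and capillary electrophoresis; gain of signal relative to DMSO.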

The subject of experiment [5] is zebrafish Peroxisome Proliferator-activated Receptor gamma (PPARg), gene 557037. Put plainly: ATG_zfPPARg_XSP1: Attagene TRANS-FACTORIAL Multi-Species (XSP1) HepG2 Assay for zebrafish Peroxisome Proliferator-activated Receptor gamma (PPARg) (AID 2283801). The method, boiled down: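 HepG2 cells transiently transfected with GAL4-UAS reporter units including a zebrafish PPARg–GAL4 chimera, dosed 24 h with 3 nM 6-alpha-fluorotestosterone present. Reporter mRNA quantified by RT-PCR, FAM labelling, HpaI digestion and capillary electrophoresis; induction versus DMSO.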

Experiment [6] addresses mouse Peroxisome Proliferator-activated Receptor gamma (PPARg), Pparg (gene 19016) (UniProt P37238). The experiment can be described thus: ATG_mPPARg_XSP1: Attagene TRANS-FACTORIAL Multi-Species (XSP1) HepG2 Assay for mouse Peroxisome Proliferator-activated Receptor gamma (PPARg) (AID 2283802). The essentials: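 HepG2 cells transiently transfected with GAL4-UAS reporter units driven by mouse PPARg–GAL4 chimera; 3 nM 6-alpha-fluorotestosterone present. After 24 h dosing, reporter mRNA quantified by RT-PCR, fluorescent labelling and capillary electrophoresis; gain of signal versus DMSO.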

In experiment [7] the target is human Thyroid hormone Receptor alpha (TRa), THRA (gene 7067) (UniProt P10827). The experiment can be described thus: ATG_hTRa_XSP1: Attagene TRANS-FACTORIAL Multi-Species (XSP1) HepG2 Assay for human Thyroid hormone Receptor alpha (TRa) (AID 2283805). The essentials:
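HepG2 cells transiently transfected with GAL4-UAS reporter units expressing chimeric NR-Gal4 proteins, dosed 24 hours with 3 nM 6-alpha-fluorotestosterone present. Reporter mRNA measured by RT-PCR and capillary electrophoresis; gain of signal fitted versus DMSO.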

For experiment [8], the system named is turtle Thyroid Hormone Receptor, alpha (TRa), gene 101949057. The experiment can be described thus: ATG_trTRa_XSP1: Attagene TRANS-FACTORIAL Multi-Species (XSP1) HepG2 Assay for turtle Thyroid Hormone Receptor, alpha (TRa) (AID 2283806). The essentials: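 HepG2 cells transiently transfected with GAL4-UAS reporter units and chimeric receptor-Gal4 constructs, with 3 nM 6-alpha-fluorotestosterone present. Reporter mRNA was quantified 24 h after dosing by RT-PCR, 6-FAM labelling and capillary electrophoresis; gain of signal versus DMSO.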

The target of experiment [9] is human Thyroid hormone Receptor beta (TRb), THRB (gene 7068) (UniProt P10828). Put plainly: ATG_hTRb_XSP1: Attagene TRANS-FACTORIAL Multi-Species (XSP1) HepG2 Assay for human Thyroid hormone Receptor beta (TRb) (AID 2283808). The method, boiled down:
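HepG2 cells transiently transfected with reporter units driving GAL4-UAS reporters for chimeric NR-Gal4 proteins; 24 h chemical exposure with 3 nM 6-alpha-fluorotestosterone present. Reporter mRNA quantified by RT-PCR and capillary electrophoresis, gain of signal versus DMSO.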

Experiment [10] deals with zebrafish Thyroid Hormone Receptor beta (TRb), thrb (gene 30607) (UniProt Q9PVE4). Put plainly: ATG_zfTRb_XSP1: Attagene TRANS-FACTORIAL Multi-Species (XSP1) HepG2 Assay for zebrafish Thyroid Hormone Receptor beta (TRb) (AID 2283809). The method, boiled down: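 HepG2 cells transiently transfected with multiplexed GAL4-UAS reporter units expressing chimeric zebrafish TRb–Gal4. Dosed 24 h with 3 nM 6-alpha-fluorotestosterone present; reporter mRNA measured by RT-PCR, HpaI digestion and capillary electrophoresis; gain of signal versus DMSO.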

The nature of experiment [11]: ATG_M_06_XSP2: Attagene TRANS-FACTORIAL Multi-Species (XSP2) HepG2 Assay for M06 Transcription Factor (Internal Marker) (AID 2283811).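 Note: hits are increases in signal above the DMSO baseline.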 The method, boiled down:
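HepG2, multiplexed reporter transfection; 24 h dosing; AR stimulated with 3 nM 6-alpha-fluorotestosterone + 1.5 nM norgestrel; RNA → RT-PCR → 6-FAM primer extension → HpaI → CE. Positive direction vs DMSO.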

In experiment [12] the test system is turtle Estrogen Receptor (ERa), gene 101933533. Put plainly: ATG_trERa_XSP2: Attagene TRANS-FACTORIAL Multi-Species (XSP2) HepG2 Assay for turtle Estrogen Receptor (ERa) (AID 2283812).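 Note: human HepG2 liver cells transiently expressing turtle ERa-Gal4 chimeric receptor; actives raise reporter signal above DMSO so AC50 reflects agonist activity.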 The method, boiled down: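 HepG2 cells transiently transfected with GAL4-UAS reporter units expressing turtle ERa-Gal4 chimera. Reporter mRNA measured after 24 h dosing by RT-PCR, fluorescent labelling and capillary electrophoresis; gain of signal fitted versus DMSO.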

Experiment [13] deals with GAL4 Transcription Factor (Internal Marker), GAL4 (gene 855828) (UniProt P04386). Put plainly: ATG_GAL4_XSP2: Attagene TRANS-FACTORIAL Multi-Species (XSP2) HepG2 Assay for GAL4 Transcription Factor (Internal Marker) (AID 2283814).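 Note: GAL4 reporter mRNA background control in MRTU transfected cells not a receptor target.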 The method, boiled down: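 HepG2 cells transiently transfected with GAL4-UAS reporter units, stimulated with 3 nM 6-alpha-fluorotestosterone plus 1.5 nM norgestrel, dosed 24 h. Reporter mRNA by RT-PCR/capillary electrophoresis; gain-of-signal fit versus DMSO, background control.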

For experiment [14] the target is unchanged. Put plainly: ATG_GAL4_XSP1: Attagene TRANS-FACTORIAL Multi-Species (XSP1) HepG2 Assay for GAL4 Transcription Factor (Internal Marker) (AID 2283789). The essentials: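 HepG2 cells transiently transfected with multiplexed GAL4-UAS reporter units were exposed for 24 h with 3 nM 6-alpha-fluorotestosterone present. Reporter mRNA was quantified by RT-PCR, FAM labelling, HpaI digestion and capillary electrophoresis; background-control readout, gain-of-signal versus DMSO.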

Experiment [15] addresses frog Thyroid hormone Receptor alpha (TRa), thra-a (gene 397942) (UniProt P15204). Put plainly: ATG_frTRa_XSP1: Attagene TRANS-FACTORIAL Multi-Species (XSP1) HepG2 Assay for frog Thyroid hormone Receptor alpha (TRa) (AID 2283804). The method, boiled down: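 HepG2 cells transiently transfected with frog TRa-GAL4 chimeric reporter units, dosed 24 hr with 3 nM 6-alpha-fluorotestosterone present; reporter mRNA quantified by RT-PCR, fluorescent labelling and capillary electrophoresis, gain of signal versus DMSO.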

The target of experiment [16] is zebrafish Thyroid Hormone Receptor alpha (TRa), thraa (gene 30670) (UniProt Q98867). Put plainly: ATG_zfTRa_XSP1: Attagene TRANS-FACTORIAL Multi-Species (XSP1) HepG2 Assay for zebrafish Thyroid Hormone Receptor alpha (TRa) (AID 2283807). The method, boiled down: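 HepG2 cells transiently transfected with GAL4-UAS reporter units including a zebrafish TRa–Gal4 chimera, dosed 24 h with 3 nM 6-alpha-fluorotestosterone present. Reporter mRNA quantified by RT-PCR and capillary electrophoresis; gain versus DMSO.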

Experiment [17] in a line: ATG_XTT_Cytotoxicity_XSP1: Cytotoxicity Assessment in the Attagene TRANS-FACTORIAL Multi-Species (XSP1) HepG2 Assay (AID 2283810). The method, boiled down:
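XTT viability readout taken at 24 hours post-dosing in HepG2 liver cells co-treated with 3 nM 6-alpha-fluorotestosterone. Signal loss relative to DMSO controls reflects cytotoxicity.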

Experiment [18] concerns the target Estrogen receptor beta (Homo sapiens) (UniProt Q92731). The experiment can be described thus: ATG_hERb_XSP2: Attagene TRANS-FACTORIAL Multi-Species (XSP2) HepG2 Assay for human Estrogen Receptor (ERb) (AID 2283813).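 Note: actives raise reporter mRNA above DMSO so AC50 reflects agonist induction.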 The essentials: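 HepG2 cells transiently transfected with GAL4-UAS reporter units and chimeric human ERb-Gal4, 24 h exposure. Reporter mRNA quantified by RT-PCR with FAM labelling, HpaI digestion and capillary electrophoresis; gain of signal versus DMSO.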

A short description of experiment [19]: ATG_M_19_XSP1: Attagene TRANS-FACTORIAL Multi-Species (XSP1) HepG2 Assay for M19 Transcription Factor (Internal Marker) (AID 2283798). The essentials:
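HepG2 cells transiently transfected with multiplexed GAL4-UAS reporter units, dosed 24 h with 3 nM 6-alpha-fluorotestosterone present for partial AR stimulation. Reporter mRNA measured by RT-PCR with capillary electrophoresis; gain-of-signal fitted relative to DMSO.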

Experiment [20] in a line: ATG_M_32_XSP1: Attagene TRANS-FACTORIAL Multi-Species (XSP1) HepG2 Assay for M32 Transcription Factor (Internal Marker) (AID 2283799). The essentials:
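HepG2 cells transiently transfected with multi-species TRANS reporter units, dosed 24 h with 3 nM 6-alpha-fluorotestosterone present. Internal-marker reporter mRNA quantified by RT-PCR and capillary electrophoresis; positive-direction fit versus DMSO.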

Chain of human Thyroid hormone Receptor alpha (TRa), THRA (gene 7067) (P10827 whole entry, looked up, the tested form may be a part): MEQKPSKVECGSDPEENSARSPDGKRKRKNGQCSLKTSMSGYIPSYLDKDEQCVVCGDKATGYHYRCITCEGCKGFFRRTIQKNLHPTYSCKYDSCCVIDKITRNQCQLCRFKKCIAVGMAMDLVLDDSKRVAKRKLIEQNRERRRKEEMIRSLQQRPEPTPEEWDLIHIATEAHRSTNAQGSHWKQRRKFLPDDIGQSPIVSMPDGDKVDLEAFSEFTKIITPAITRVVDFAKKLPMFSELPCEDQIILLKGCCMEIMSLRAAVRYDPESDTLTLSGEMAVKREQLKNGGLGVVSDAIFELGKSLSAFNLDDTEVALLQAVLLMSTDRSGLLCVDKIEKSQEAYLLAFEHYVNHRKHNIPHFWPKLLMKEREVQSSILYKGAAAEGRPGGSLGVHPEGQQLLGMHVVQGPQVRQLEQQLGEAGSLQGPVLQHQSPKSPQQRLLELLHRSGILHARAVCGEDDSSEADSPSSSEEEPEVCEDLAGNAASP
Chain of human Thyroid hormone Receptor beta (TRb), THRB (gene 7068) (P10828 whole entry, looked up, the tested form may be a part): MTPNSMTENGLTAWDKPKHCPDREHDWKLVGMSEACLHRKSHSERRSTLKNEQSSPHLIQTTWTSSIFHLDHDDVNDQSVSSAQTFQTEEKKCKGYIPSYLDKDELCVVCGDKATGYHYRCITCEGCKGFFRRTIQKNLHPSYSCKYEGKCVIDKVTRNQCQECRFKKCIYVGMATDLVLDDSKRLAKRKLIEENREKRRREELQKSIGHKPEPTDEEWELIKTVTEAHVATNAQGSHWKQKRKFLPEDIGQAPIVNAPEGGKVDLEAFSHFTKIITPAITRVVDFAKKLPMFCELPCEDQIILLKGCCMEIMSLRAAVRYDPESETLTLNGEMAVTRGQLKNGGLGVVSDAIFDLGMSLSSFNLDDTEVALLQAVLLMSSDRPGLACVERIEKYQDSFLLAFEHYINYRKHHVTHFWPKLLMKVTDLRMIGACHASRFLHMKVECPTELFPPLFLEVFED
Chain of GAL4 Transcription Factor (Internal Marker), GAL4 (gene 855828) (P04386 whole entry, looked up, the tested form may be a part): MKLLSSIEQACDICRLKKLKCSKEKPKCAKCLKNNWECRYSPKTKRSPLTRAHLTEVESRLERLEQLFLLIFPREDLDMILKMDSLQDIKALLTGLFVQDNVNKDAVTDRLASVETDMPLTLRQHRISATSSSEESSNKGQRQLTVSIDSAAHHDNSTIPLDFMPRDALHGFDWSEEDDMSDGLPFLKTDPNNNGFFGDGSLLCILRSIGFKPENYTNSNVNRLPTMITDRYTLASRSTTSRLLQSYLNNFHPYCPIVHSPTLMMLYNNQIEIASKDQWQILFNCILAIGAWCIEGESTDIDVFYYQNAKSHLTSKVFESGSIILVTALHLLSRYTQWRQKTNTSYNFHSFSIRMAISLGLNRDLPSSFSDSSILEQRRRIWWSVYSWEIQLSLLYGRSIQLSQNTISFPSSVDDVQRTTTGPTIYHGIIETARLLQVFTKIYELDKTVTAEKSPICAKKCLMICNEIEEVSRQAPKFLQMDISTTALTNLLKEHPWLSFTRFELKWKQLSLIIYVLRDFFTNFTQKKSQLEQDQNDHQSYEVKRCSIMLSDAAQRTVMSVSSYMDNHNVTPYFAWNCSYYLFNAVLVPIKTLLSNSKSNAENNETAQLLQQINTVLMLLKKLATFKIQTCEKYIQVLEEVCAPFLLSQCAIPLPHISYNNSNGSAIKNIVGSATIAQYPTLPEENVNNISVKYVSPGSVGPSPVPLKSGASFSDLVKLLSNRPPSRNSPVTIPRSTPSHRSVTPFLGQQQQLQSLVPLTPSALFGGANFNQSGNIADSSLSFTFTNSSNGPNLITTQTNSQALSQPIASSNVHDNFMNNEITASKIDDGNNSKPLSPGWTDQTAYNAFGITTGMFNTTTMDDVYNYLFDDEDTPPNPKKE
Chain of Peroxisome proliferator-activated receptor gamma (Homo sapiens) (P37231 whole entry, looked up, the tested form may be a part): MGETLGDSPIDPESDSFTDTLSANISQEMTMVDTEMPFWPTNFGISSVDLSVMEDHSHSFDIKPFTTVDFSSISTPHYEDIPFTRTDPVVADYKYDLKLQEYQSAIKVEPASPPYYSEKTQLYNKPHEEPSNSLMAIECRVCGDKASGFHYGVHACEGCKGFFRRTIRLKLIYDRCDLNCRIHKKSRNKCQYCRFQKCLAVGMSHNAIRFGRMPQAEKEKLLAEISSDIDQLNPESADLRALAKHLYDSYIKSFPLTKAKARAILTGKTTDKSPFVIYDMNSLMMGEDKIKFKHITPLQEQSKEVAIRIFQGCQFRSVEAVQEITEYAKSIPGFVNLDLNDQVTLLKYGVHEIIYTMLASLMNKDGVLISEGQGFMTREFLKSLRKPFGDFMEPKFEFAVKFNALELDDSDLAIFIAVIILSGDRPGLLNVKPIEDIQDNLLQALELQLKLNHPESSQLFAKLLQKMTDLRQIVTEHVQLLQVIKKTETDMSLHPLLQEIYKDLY
Chain of Estrogen receptor beta (Homo sapiens) (Q92731 whole entry, looked up, the tested form may be a part): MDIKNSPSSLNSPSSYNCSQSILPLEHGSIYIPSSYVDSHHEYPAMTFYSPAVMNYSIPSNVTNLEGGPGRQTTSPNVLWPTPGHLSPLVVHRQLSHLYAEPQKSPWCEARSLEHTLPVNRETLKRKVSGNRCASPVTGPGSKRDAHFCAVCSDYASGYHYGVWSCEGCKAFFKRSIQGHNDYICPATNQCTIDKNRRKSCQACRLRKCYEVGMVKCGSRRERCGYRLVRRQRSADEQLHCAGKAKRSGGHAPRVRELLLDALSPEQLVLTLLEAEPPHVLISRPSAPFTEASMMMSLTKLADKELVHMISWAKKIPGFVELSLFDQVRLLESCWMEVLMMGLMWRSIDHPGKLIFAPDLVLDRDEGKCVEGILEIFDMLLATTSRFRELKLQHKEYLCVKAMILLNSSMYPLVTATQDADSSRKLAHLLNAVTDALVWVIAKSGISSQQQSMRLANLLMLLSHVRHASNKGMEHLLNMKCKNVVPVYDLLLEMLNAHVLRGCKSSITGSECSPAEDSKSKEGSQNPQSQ
Chain of zebrafish Thyroid Hormone Receptor beta (TRb), thrb (gene 30607) (Q9PVE4 whole entry, looked up, the tested form may be a part): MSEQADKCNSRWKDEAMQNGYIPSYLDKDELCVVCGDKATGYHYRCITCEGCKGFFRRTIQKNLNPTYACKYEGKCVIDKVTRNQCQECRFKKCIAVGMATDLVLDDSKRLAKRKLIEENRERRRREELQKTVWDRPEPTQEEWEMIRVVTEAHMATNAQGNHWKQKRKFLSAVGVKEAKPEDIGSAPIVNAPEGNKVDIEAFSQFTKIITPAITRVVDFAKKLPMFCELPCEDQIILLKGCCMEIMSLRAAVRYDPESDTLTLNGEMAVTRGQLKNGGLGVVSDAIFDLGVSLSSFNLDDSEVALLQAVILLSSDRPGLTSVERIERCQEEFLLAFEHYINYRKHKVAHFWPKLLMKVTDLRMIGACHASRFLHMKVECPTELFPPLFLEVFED
Chain of mouse Peroxisome Proliferator-activated Receptor gamma (PPARg), Pparg (gene 19016) (P37238 whole entry, looked up, the tested form may be a part): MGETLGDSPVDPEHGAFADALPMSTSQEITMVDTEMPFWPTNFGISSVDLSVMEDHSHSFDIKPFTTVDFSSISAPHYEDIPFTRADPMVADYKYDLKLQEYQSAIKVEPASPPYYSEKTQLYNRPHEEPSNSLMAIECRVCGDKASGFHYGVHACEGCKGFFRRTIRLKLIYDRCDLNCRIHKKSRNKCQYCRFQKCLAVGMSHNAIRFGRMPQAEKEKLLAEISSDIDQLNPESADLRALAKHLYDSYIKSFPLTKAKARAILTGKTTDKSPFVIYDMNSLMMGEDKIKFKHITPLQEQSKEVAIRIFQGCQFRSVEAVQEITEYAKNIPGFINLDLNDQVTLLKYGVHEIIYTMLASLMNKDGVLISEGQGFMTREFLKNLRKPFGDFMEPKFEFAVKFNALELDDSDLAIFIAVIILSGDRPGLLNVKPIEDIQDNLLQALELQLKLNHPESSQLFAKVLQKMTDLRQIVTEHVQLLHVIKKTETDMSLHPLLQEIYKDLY
Chain of AR (gene 367) (P10275 whole entry, looked up): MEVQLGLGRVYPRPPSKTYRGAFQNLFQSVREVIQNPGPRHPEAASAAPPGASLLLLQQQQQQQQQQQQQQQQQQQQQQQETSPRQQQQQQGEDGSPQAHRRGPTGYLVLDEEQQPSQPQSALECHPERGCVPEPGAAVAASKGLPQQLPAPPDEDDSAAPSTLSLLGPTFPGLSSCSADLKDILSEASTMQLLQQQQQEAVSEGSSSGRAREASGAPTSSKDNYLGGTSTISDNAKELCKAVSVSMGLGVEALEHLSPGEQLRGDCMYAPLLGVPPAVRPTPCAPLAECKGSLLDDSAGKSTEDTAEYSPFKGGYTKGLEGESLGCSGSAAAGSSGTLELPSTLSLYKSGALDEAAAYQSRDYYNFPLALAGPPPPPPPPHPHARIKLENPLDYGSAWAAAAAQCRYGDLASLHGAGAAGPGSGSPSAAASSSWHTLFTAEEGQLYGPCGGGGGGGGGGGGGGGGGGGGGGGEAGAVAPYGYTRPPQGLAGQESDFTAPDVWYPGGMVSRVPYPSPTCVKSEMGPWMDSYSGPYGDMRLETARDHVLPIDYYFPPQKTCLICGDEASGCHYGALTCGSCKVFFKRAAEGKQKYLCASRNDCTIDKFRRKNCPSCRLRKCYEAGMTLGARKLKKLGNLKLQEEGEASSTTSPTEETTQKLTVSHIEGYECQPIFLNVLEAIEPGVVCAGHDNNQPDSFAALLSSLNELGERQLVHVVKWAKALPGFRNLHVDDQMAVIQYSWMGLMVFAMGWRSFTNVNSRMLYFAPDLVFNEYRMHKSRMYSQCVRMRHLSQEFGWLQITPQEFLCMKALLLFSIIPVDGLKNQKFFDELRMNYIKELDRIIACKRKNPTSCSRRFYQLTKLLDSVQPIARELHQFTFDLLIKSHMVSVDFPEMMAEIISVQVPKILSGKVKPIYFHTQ

By AC50 is commonly meant the concentration at which the activity in the assay is half-maximal. With `N#Cc1cc(Br)c(O)c(Br)c1`, the concentration at half-maximal activity (AC50) in experiment [1] was 53.5 µM (active).

Take `C#CCOS(=O)OC1CCCCC1Oc1ccc(C(C)(C)C)cc1` (stereo unspecified): the AC50 was 24.2 µM (active) in experiment [2], 26.1 µM (active) in [4], 129 µM (active) in experiment [5] and 7.65 µM (active) in experiment [6]. Also, the call in [3], in experiment [7], in experiment [8], in experiment [9], in experiment [10] and in experiment [11] was inactive. The result in experiment [12] and in experiment [13] was inactive.

`CC(C)Oc1cc(-n2nc(C(C)(C)C)oc2=O)c(Cl)cc1Cl`: the AC50 in [2] was 100 µM (active); in experiment [4], 12.7 µM (active); in [6], 14 µM (active); in experiment [15] it was 61.6 µM (active); in experiment [12], 100 µM (active); in experiment [18] it was 29.3 µM (active). Further, the molecule was called inactive in experiment [14], in experiment [3], in experiment [5], in experiment [8], in experiment [16] and in experiment [10]. In addition, the call in experiment [17], in experiment [11] and in [13] was inactive.

As to `Cc1cc(Cl)ccc1OCC(=O)O`, in experiment [1], the molecule was called inactive.

Take `CC1=C(C(=O)Nc2ccccc2)SCCO1`: in experiment [1], the molecule was classed as inactive.

Consider `CCCCNC(=O)n1c(NC(=O)OC)nc2ccccc21`, for which the AC50 in experiment [1] was 71.7 µM (active).

Regarding `Cc1ccc(-c2c(Cl)nc(C#N)n2S(=O)(=O)N(C)C)cc1`, the concentration at half-maximal activity (AC50) in experiment [1] was 14.1 µM (active).

In the case of `CCCCC(CC)COC(=O)c1ccccc1C(=O)OCC(CC)CCCC` (stereo unspecified), the outcome in [3], in [19], in [20], in [5], in experiment [6] and in experiment [15] was inactive. Besides, the outcome in experiment [16], in experiment [17] and in [11] was inactive. Besides, the concentration at half-maximal activity (AC50) in experiment [4] is 8.96 µM (active); in experiment [7], 46.3 µM (active); in [8] it was 47.8 µM (active); in experiment [9] it was 100 µM (active); in experiment [10], 100 µM (active).

As for `COc1ccc(C(c2ccc(OC)cc2)C(Cl)(Cl)Cl)cc1`, the molecule was called inactive in [2], in experiment [14], in experiment [3], in [19], in experiment [4] and in experiment [6]. For the same molecule, the outcome in experiment [7], in experiment [16], in experiment [9], in experiment [10], in experiment [17] and in experiment [11] was inactive. Further, the outcome in experiment [18] and in [13] was inactive. Also, in experiment [12], the half-maximal activity concentration (AC50) was 8.99 µM (active).
